What was measured:
[1] = target: Serine/threonine-protein kinase 26 (Homo sapiens) (UniProt Q9P289); details: at 1 µM;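 note: mean inhibition of MST4 kinase activity, reported from the GSK PKIS inhibitor-set screening panel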
[2] = target: Serine/threonine-protein kinase PAK 1 (Homo sapiens) (UniProt Q13153); details: at 0.1 µM
[3] = target: Serine/threonine-protein kinase PAK 1 (Homo sapiens) (UniProt Q13153); details: at 1 µM
[4] = target: Serine/threonine-protein kinase PAK 2 (Homo sapiens) (UniProt Q13177); details: at 0.1 µM
[5] = target: Serine/threonine-protein kinase PAK 2 (Homo sapiens) (UniProt Q13177); details: at 1 µM
[6] = target: Serine/threonine-protein kinase PAK 3 (Homo sapiens) (UniProt O75914); details: at 0.1 µM
[7] = target: Serine/threonine-protein kinase PAK 3 (Homo sapiens) (UniProt O75914); details: at 1 µM
[8] = target: Serine/threonine-protein kinase PAK 5 (Homo sapiens) (UniProt Q9P286); details: at 0.1 µM
[9] = target: Serine/threonine-protein kinase PAK 5 (Homo sapiens) (UniProt Q9P286); details: at 1 µM
[10] = target: Serine/threonine-protein kinase PAK 6 (Homo sapiens) (UniProt Q9NQU5); details: at 0.1 µM
[11] = target: Serine/threonine-protein kinase PAK 6 (Homo sapiens) (UniProt Q9NQU5); details: at 1 µM
[12] = system: Tyrosine-protein kinase ABL1 (Homo sapiens), P00519 [E255K]; details: at 0.1 µM
[13] = system: Tyrosine-protein kinase ABL1 (Homo sapiens), P00519 [E255K]; details: at 1 µM
[14] = system: Tyrosine-protein kinase ABL1 (Homo sapiens), P00519 [H396P]; details: at 0.1 µM
[15] = system: Tyrosine-protein kinase ABL1 (Homo sapiens), P00519 [H396P]; details: at 1 µM
[16] = system: Tyrosine-protein kinase ABL1 (Homo sapiens), P00519 [M351T]; details: at 0.1 µM
[17] = system: Tyrosine-protein kinase ABL1 (Homo sapiens), P00519 [M351T]; details: at 1 µM
[18] = system: Tyrosine-protein kinase ABL1 (Homo sapiens), P00519 [Q252H]; details: at 0.1 µM
[19] = system: Tyrosine-protein kinase ABL1 (Homo sapiens), P00519 [Q252H]; details: at 1 µM
[20] = system: Tyrosine-protein kinase ABL1 (Homo sapiens), P00519 [T315I]; details: at 0.1 µM

Serine/threonine-protein kinase PAK 3 (Homo sapiens), sequence (O75914 whole entry, looked up): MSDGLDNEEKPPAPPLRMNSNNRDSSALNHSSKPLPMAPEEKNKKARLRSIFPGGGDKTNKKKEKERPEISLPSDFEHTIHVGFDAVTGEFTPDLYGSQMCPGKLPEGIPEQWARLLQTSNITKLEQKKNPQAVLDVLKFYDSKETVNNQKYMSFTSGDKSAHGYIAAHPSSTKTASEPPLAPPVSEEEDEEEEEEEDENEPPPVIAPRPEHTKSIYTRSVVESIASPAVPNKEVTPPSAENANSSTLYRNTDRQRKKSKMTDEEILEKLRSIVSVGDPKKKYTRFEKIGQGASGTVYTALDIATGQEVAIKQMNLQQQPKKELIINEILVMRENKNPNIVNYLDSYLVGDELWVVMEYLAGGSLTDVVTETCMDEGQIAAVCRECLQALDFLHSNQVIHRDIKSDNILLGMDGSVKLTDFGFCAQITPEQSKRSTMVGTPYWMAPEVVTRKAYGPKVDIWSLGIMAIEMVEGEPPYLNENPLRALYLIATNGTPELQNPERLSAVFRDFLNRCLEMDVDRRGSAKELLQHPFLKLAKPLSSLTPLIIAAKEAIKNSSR
Serine/threonine-protein kinase 26 (Homo sapiens), sequence (Q9P289 2-416 limits assumed): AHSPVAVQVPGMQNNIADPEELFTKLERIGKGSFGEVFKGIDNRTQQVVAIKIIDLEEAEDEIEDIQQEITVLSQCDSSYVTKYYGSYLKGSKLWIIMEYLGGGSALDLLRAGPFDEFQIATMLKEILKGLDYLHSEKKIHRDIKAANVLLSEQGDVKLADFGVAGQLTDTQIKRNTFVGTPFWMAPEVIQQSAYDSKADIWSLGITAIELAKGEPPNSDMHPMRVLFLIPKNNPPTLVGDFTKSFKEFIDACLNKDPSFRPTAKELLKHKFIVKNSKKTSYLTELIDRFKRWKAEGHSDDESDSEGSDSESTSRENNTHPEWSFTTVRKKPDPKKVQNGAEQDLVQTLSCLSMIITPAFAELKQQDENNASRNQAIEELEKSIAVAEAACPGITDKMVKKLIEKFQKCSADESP
Serine/threonine-protein kinase PAK 1 (Homo sapiens), sequence (Q13153 whole entry): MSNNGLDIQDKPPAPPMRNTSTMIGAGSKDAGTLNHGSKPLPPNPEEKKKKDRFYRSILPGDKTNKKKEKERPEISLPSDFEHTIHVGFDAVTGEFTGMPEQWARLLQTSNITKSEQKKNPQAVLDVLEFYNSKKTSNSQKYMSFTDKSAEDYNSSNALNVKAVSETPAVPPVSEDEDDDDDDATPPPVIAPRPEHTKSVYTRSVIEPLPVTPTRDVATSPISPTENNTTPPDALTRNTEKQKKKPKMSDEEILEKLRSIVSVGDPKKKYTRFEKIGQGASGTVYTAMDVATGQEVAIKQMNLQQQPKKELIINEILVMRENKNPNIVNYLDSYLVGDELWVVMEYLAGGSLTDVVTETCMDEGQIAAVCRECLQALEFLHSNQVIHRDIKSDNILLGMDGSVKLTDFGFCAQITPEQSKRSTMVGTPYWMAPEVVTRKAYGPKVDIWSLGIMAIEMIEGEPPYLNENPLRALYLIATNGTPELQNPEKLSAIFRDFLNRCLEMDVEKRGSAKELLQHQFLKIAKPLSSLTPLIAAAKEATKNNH
Serine/threonine-protein kinase PAK 5 (Homo sapiens), sequence (Q9P286 whole entry, looked up): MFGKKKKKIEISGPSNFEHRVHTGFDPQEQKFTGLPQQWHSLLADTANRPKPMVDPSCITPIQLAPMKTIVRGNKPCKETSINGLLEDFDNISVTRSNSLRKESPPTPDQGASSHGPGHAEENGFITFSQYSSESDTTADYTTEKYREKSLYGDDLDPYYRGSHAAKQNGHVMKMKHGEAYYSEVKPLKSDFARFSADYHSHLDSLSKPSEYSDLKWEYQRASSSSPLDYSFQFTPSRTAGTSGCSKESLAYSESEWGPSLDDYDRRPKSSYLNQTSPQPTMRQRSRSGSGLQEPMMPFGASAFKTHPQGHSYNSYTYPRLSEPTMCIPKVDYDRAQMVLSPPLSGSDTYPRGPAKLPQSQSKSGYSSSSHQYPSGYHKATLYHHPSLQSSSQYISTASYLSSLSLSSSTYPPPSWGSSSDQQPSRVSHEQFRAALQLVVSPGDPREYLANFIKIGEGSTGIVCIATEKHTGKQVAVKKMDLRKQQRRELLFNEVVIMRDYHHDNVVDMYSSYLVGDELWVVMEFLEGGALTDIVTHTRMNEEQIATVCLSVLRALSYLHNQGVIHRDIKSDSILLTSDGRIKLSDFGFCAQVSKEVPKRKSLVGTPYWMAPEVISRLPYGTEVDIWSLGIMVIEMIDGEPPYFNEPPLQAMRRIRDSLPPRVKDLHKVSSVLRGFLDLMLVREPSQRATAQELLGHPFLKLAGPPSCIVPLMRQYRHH
Serine/threonine-protein kinase PAK 2 (Homo sapiens), sequence (Q13177 whole entry): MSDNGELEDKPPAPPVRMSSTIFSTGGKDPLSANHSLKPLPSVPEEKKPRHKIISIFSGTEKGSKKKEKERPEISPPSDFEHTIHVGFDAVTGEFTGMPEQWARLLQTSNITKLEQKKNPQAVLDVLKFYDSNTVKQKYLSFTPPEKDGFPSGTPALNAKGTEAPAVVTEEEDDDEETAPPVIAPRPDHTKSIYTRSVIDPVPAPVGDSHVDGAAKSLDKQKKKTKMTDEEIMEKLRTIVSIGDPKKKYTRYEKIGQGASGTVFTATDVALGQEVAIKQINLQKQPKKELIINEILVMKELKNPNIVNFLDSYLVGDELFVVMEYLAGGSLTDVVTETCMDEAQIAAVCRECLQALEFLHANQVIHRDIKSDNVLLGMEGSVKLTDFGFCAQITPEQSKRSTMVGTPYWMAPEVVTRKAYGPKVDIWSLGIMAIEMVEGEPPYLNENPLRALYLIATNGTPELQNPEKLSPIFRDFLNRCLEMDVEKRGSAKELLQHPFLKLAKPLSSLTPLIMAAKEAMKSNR
Serine/threonine-protein kinase PAK 6 (Homo sapiens), sequence (Q9NQU5 whole entry, looked up): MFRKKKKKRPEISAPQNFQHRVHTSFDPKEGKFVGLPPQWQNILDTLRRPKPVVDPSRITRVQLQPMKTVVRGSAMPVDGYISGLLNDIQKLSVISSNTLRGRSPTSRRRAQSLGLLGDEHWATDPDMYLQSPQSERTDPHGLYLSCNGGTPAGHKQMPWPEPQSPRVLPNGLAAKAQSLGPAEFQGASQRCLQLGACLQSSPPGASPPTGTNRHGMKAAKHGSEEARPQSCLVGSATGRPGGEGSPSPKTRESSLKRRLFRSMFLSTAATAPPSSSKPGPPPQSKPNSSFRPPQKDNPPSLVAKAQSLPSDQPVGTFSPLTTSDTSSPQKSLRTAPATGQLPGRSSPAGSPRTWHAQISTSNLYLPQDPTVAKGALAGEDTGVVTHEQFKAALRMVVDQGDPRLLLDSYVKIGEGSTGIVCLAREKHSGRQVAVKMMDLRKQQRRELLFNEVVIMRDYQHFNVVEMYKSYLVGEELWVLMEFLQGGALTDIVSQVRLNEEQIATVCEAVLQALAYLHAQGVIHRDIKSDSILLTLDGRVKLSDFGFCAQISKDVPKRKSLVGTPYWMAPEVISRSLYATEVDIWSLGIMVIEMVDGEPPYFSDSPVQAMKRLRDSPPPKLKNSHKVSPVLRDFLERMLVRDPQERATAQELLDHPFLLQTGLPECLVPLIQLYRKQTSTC

| Structure (SMILES) | inhibition [1] [%] | inhibition [2] [%] | inhibition [3] [%] | inhibition [4] [%] | inhibition [5] [%] | inhibition [6] [%] | inhibition [7] [%] | inhibition [8] [%] | inhibition [9] [%] | inhibition [10] [%] | inhibition [11] [%] | inhibition [12] [%] | inhibition [13] [%] | inhibition [14] [%] | inhibition [15] [%] | inhibition [16] [%] | inhibition [17] [%] | inhibition [18] [%] | inhibition [19] [%] | inhibition [20] [%] |
| --- | --- | --- | --- | --- | --- | --- | --- | --- | --- | --- | --- | --- | --- | --- | --- | --- | --- | --- | --- | --- |
| CCn1c(-c2nonc2N)nc2cncc(C(=O)NCCNC)c21 | -4.29 | 6.24 | 7.29 | 1.98 | 2.75 | 5.11 | 5.12 | 3.97 | 7.69 | 0.36 | -1.02 | 3.42 | 4.29 | 3.77 | 6.65 | -0.31 | 3.11 | 4.53 | 5.61 | 3.85 |
| CNC(=O)c1cncc(/C=C/c2ccccc2C)c1 | 2.47 | 4.67 | 7.54 | 2.06 | 2.02 | 4.95 | 5.93 | 15.4 | 4.8 | -2.91 | 12 | 4.47 | 16.5 | 6.03 | 28.8 | 6.13 | 22.7 | 5.28 | 19.3 | 1.47 |
| COC(=O)Nc1nc2cc(Oc3ccc(NC(=O)Nc4ccccc4)cc3)ccc2[nH]1 | 0.25 | 0.78 | 3.46 | 1.73 | 0.63 | 3.68 | 4.15 | -3.58 | -3.97 | -4.28 | -2.94 | 4.95 | 11.4 | 14.1 | 41 | 28.9 | 47.8 | 22.5 | 51.8 | 15.9 |
| CC1=C(C(=O)Nc2ccc3[nH]ncc3c2)C(c2ccc(F)cc2)N=C(c2ccc(C(F)(F)F)nc2)N1 (stereo not given) | -0.15 | 2.26 | 3.97 | 0.86 | 0.19 | 1.4 | 0.67 | 5.14 | -1.73 | 8.32 | 1.5 | 2.72 | 3.5 | 2.21 | 1.95 | 1.43 | 3.71 | 1.86 | 3.9 | 1.97 |
| CNC(=O)c1ncccc1Nc1nc(Nc2cc3c(cc2OC)CCCN3C(=O)CN(C)C)nc2[nH]ccc12 | -5.28 | 7.85 | 7.25 | 0.92 | 1.69 | 4.29 | 5.27 | 5.25 | -0.15 | 11.4 | 3.38 | 2.91 | 2.97 | 2.6 | 2.23 | 1.84 | 0.31 | 3.06 | 3.95 | 3.72 |
| NC(=O)c1ccc2c(-c3ccnc(NCCCO)n3)c(-c3ccc(F)cc3)nn2c1 | -2.28 | 7.12 | 6.41 | 2.25 | 2.24 | 4.61 | 4.88 | 0.64 | -4.27 | 5.26 | -5.05 | 4.7 | 7.28 | 6.27 | 8.34 | 3.9 | 10.1 | 5.67 | 10.2 | 2.91 |
| NS(=O)(=O)c1ccc(N/N=C2\C(=O)Nc3cccc(CCc4ccncc4)c32)cc1 | 9.93 | 1.58 | 2.13 | 0.84 | 0.54 | 0.06 | 0.66 | 1.07 | 3.39 | -5.12 | -3.63 | -0.21 | 3.53 | 2.64 | 7.39 | 3.41 | 8.25 | 1.54 | 7.74 | 1.83 |
| Fc1ccc(Nc2nccc(-c3c(-c4ccc(C(F)(F)F)cc4)nn4ncccc34)n2)cc1F | -0.83 | 4.75 | 4.66 | 1.92 | 2.47 | 3.13 | 3.25 | -0.66 | -1.33 | 0.92 | 1.02 | 0.93 | 3.19 | 3.64 | 1.04 | 2.73 | 2.45 | 3.28 | -0.3 | 3.85 |
| Cn1c(-c2nonc2N)nc2cnccc21 | -1.1 | 5.69 | 9.42 | 1.04 | 0.39 | 3.23 | 2.69 | -1.86 | -0.53 | 3.95 | 0.39 | 2.74 | 1.01 | 2.83 | 2.87 | 1.44 | 2.81 | 2.07 | 1.71 | 0.03 |
